PubChem BioAssay AID504339 (National Center for Advancing Translational Sciences (NCATS), 2011)
Hit rate of the full screen: of about 390,000 compounds, about 17,000 (4.4%) were called active. Roughly 8% stayed inconclusive and do not appear here. The call rests on the fitted dose curve; in most records, active means well fitted inhibition curve with a large enough effect; inconclusive means small, poorly fitted or top-dose-only effect; inactive means no such curve, though single readings can be large or run the other way. Shown is part of a subset that was picked to be rich in actives. Where a call stands in place of a potency, no number is given.

Biological target: Lysine-specific demethylase 4A (Homo sapiens) (UniProt O75164)
Sequence (O75164 whole entry, looked up, the tested form may be a part): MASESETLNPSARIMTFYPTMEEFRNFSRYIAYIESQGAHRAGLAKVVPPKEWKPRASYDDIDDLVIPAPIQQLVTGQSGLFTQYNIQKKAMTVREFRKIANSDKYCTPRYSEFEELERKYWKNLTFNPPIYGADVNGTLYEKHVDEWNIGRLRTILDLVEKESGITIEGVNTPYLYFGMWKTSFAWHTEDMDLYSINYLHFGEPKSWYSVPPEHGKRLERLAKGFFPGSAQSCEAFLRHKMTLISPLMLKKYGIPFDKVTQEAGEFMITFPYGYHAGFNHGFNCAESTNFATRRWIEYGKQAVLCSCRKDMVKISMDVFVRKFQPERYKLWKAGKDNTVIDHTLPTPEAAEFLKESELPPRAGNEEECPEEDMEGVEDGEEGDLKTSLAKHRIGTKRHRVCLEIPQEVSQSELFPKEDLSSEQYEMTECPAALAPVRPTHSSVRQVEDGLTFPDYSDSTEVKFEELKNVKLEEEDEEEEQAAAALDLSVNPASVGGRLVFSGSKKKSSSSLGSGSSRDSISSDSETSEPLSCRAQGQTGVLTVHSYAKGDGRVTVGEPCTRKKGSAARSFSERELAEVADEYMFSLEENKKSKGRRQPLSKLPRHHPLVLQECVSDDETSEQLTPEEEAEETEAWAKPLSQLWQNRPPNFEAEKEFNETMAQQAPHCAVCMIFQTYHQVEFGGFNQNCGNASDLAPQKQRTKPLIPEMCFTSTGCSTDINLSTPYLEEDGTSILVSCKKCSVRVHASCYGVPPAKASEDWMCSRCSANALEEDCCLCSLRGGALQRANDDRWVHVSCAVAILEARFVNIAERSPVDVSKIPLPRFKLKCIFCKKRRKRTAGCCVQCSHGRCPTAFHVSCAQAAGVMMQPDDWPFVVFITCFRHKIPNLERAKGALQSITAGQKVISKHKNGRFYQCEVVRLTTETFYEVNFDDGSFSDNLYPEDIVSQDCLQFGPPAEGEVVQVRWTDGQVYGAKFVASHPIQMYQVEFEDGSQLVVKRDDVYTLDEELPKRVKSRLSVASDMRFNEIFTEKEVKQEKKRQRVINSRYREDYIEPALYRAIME
Assay: qHTS Assay for Inhibitors of JMJD2A-Tudor Domain; further: nearly all actives have a fitted effect of over 50% in size
Settings: AlphaScreen JMJD2A-Tudor / H3K4me3 peptide binding; series mostly up to 114 µM
Source text: JMJD2A is a jumonji-domain-containing lysine demethylase that uses Fe(II) together with 2-OG to effect oxidative demethylation of histones. Methylation is one of many […] modification that affect epigenetic transcription. […] It is proposed that the functions of JmjD2A binding to the histones, is to maintain marks after they are installed and to spread the modifications by […], establishing a self-propagating cycle for rapid methylation over a large area of chromatin. […] Thus, small molecule targeting of the JMJD2A-tudor domain interaction with its target methylhistone mark is expected to enable sophisticated experiments probing the fine regulatory pathways leading to selective demethylation of a given methyllysine locus based on the methylation state of adjacent histone marks. A quantitative high throughput AlphaScreen has been developed to identify small molecule inhibitors based on a protocol published by NCGC and SGC [4].
Although AlphaScreen has significant advantages with its utility in a variety of epigenetic target assays, the primary screening data provided in this deposition should be used with caution due to the prevalence of screening artifacts. The top compound concentration tested was high (>100uM) in this assay, which increases number of actives and potential artifacts. An AlphaScreen counterscreen is highly recommended to be run against any putative actives to eliminate non-specific artifacts. Alternatively, one can use other AlphaScreen assays in PubChem to filter out promiscuous hits.
[1] Lee, J. et al. Distinct binding modes specify the recognition of methylated histone H3K4 and H4K20 by JMJD2A-tudor. Nat Struct Mol Biol. 15(1); 109-11. 2008. PMID: 18084306
[2] Yasgar, et al. Compound Management for Quantitative High-Throughput Screening. JALA. 2008 Apr;13(2):79-89. PMID: 18496600
[3] Inglese, et al. Quantitative high-throughput screening: a titration-based approach that efficiently identifies biological activities in large chemical libraries. Proc Natl Acad Sci. 1;103(31):11473-8. 2006. PMID: 16864780
[4] Quinn et al. A homogeneous method for investigation of methyl-dependent protein-protein interactions in epigenetics. Nucleic Acids Res., 38(2):e11. 2010. PMID: […]
[5] Baell,Holloway. New substructure filters for removal of pan assay interference compounds (PAINS) from screening libraries and for their exclusion in bioassays. J Med Chem. 53(7):2719-40. 2010. PMID: 20131845
NIH Molecular Libraries Probe Production Network [MLPCN]
NIH Chemical Genomics Center [NCGC]
Structural Genomics Consortium (SGC)
To each well of a 1,536w plate, 2ul of JMJD2A-Tudor (final 100nM) and 1ul biotinylated histone peptide methylated at Lys4 [b-H3(1-18)K4me3] (final 50nM) were added in 1x PBS buffer, pH 7.4, containing 0.01% Tween-20, using a nanoliter dispenser. Formation of a protein-peptide complex proceeded at room temperature for 30 min. A Kalypsys pin-tool transferred 23nl of library compound solution in DMSO to each well. Following a 30 min incubation of the protein-peptide complex with compounds at room temperature, a mixture of 40 µg/mL each streptavidin-coated donor and nickel chelate acceptor AlphaScreen beads (final 10 µg/mL) was added in a 1ul dispense for a final volume of 4ul, followed by a brief centrifugation (1000 rpm, 1 min). Plates were incubated protected from the light for 20 min at room temperature. Microplates were then read on an EnVision multilabel plate reader using the 1,536 plate HTS AlphaScreen aperture (excitation time 80 ms, measurement time 240 ms).
Potency means the concentration at half of the fitted maximal effect.

| Compound | Potency |
| --- | --- |
| CC1C(=O)OC2CCN3CC=C(COC(=O)C(C)(O)C1(C)O)C23 (stereo not given) | inactive |
| CO[C@H]1[C@@H](O)[C@@H](C)O[C@H](O[C@H]2[C@H](Oc3cccc4c(O)c5c(=O)oc6ccc(C)c7c(=O)oc(c34)c5c67)O[C@H](C)[C@H](O)[C@@H]2O)[C@@H]1O | inactive |
| CN(C)/C=C(\C=[N+](C)C)c1[nH]ncc1[N+](=O)[O-] | inactive |
| COC1=C[C@@H]2[C@@H]3Cc4ccc(OC)c(O)c4[C@]2(CCN3C)CC1=O | inactive |
| O=C(COC(=O)c1ccccc1)Nc1ccccc1Sc1ccccc1 | inactive |
| Cc1cc(/C=C2/C(=O)NC(=O)N(Cc3ccco3)C2=O)c(C)n1-c1ccc(C(=O)O)cc1 | inactive |
| CCN1CCN(Cc2cc(OC)c3c(c2)OCO3)CC1 | inactive |
| CCOC(=O)CC(SP1(=S)OCC2(CCCCO2)C(C2CCCCO2)O1)C(=O)OCC (stereo not given) | inactive |
| O=C(O)c1cc[c]([Sb](=[O])([OH])[OH])cc1[N+](=O)[O-] | 0.316 µM (active) |
| COc1ccccc1OC(=O)c1ccc(C)c(S(=O)(=O)N2CCOCC2)c1 | inactive |
| CC1CNCCN1c1ccc(Cl)cc1 (stereo not given) | inactive |
| COC1C(O)C(C)OC(OC2CCC3(C=O)C(CCC4C3CCC3(C)C(C5=CC(=O)OC5)CCC43O)C2)C1O (stereo not given) | inactive |
| c1cc2c(cc1C1OCC3C(c4ccc5c(c4)OCO5)OCC13)OCO2 (stereo not given) | inactive |
| O=C(O)C1CSC(c2cccnc2)N1 (stereo not given) | 7.94 µM (active) |
| Cn1cc(/C=C/c2nc3ccccc3c(=O)n2-c2ccccc2)c2ccccc21 | inactive |
| C[C@]12CCC3C(CC[C@H]4[C@H](O)[C@H](O)CC[C@]34C)C1CCC2=O (stereo not given in full) | inactive |
| COC(=O)C1=C(c2c(C)noc2C)C[C@@H]2CC[C@H]1N2C(=O)NCc1ccc2c(c1)OCO2 | inactive |
| O=C(COC(=O)c1ccccc1)Nc1ccc(Cl)cc1C(=O)c1ccccc1 | inactive |
| CCC(C)n1c(O)c(/C=N/Nc2nc3c(c(=O)n(C)c(=O)n3C)n2C)c(=O)[nH]c1=S (stereo not given) | 79.4 µM (active) |
| Oc1ccc2c3c1OC1[C@H](O)CC[C@@]4(O)[C@@H](C2)N(CC2CC2)CC[C@]314 (stereo not given in full) | inactive |
| CC(=O)c1c(O)n(C2CCCCCC2)c(=O)[nH]c1=O | inactive |
| COc1ccc(CNCCc2ccc3c(c2)OCO3)c(OC)c1OC | 89.1 µM (active) |
| c1cc2c(cc1CCNC1CCCCCC1)OCO2 | 3.16 µM (active) |
| Cc1ccc(Cn2nnnc2CN2CCC(n3nnc4ccccc43)CC2)cc1 | 50.1 µM (active) |
| CCC(C)(O)C(=O)OC1C(=O)OC2CC3C(C)=CC(=O)C(O)C3(C)C3C4(O)OCC23C1C(C)C4O (stereo not given) | inactive |

| Compound | Potency |
| --- | --- |
| CCC1(CC(C)c2ccccc2)C(=O)NC(=O)NC1=O (stereo not given) | inactive |
| O=c1c2ccccc2nc(-c2ccc(Cl)cc2Cl)n1-c1ccncc1 | inactive |
| CC(CC(C#N)(c1ccccc1)c1ccccc1)N1CCCCC1 (stereo not given) | inactive |
| CC[N+](CC)(CC)CCCCCCCCCC[N+](CC)(CC)CC | inactive |
| CC(C)c1ccc(-n2c(O)c(/C=N/N3CCOCC3)c(=O)[nH]c2=S)cc1 | inactive |
| CC12CCC3C(CCC4CC(=O)CCC43C)C1CC(=NO)C2=O (stereo not given) | inactive |
| CCC1(C)CC(CCNCc2ccc(N(C)C)cc2)(c2ccc(F)cc2)CCO1 (stereo not given) | 44.7 µM (active) |
| Nc1ccc([N+](=O)[O-])cc1 | inactive |
| COC(=O)C1=C(c2ccc(C(C)=O)cc2)C[C@@H]2CC[C@H]1N2C(=O)NCCNC(C)=O | inactive |
| CN(C)C(=O)NC(O)C(Cl)(Cl)Cl (stereo not given) | inactive |
| O=c1[nH]c(=S)n(C2CC2)c(O)c1/C=N/N1CCOCC1 | inactive |
| Cc1ccc(N(C)C(=O)Oc2cccc3ccc(C)nc23)cc1 | inactive |
| C=C(C)C1(CCCC)C(=O)NC(=S)NC1=O | inactive |
| C=Cn1ccnc1P(=S)(c1cc(N(CC)CC)ns1)c1nccn1C=C | inactive |
| CCOc1ccc(CN(CCCl)CCCl)cc1C(=O)OC | 25.1 µM (active) |
| COC(=O)C1=C(c2cccc(OCc3ccccc3)c2)C[C@@H]2CC[C@H]1N2C(=O)NCc1ccc(Br)cc1 | inactive |
| O=C(C1CC(=O)N(C2CCCC2)C1)N1CCC2(CC1)OCCO2 (stereo not given) | inactive |
| c1ccc(CCNC2CCCCCC2)cc1 | 70.8 µM (active) |
| O=C1NC(=O)N(Cc2ccco2)C(=O)/C1=C\c1ccc(-c2ccc(F)cc2)o1 | inactive |
| O=C(C1CCN(CC2CCCCC2)CC1)N1CCCC1 | 50.1 µM (active) |
| CCC(=O)OC(Cc1ccccc1)(c1ccccc1)C(C)CN(C)C (stereo not given) | inactive |
| CN1CCN(C(=S)SCC(=O)Nc2ccc(Cl)cc2C(=O)c2ccccc2)CC1 | 44.7 µM (active) |
| COc1ccc(N=Cc2c(O)n(C)c(=O)[nH]c2=O)cc1 | inactive |
| COCCNC(=O)CN1C2CCC1CC(O)(c1cccnc1)C2 (stereo not given) | inactive |
| NCCc1c[nH]c2ccc(O)cc12 | inactive |
